# Shown is part of a subset that was picked to be rich in the strongest signals.
# Legend:
# Assay in all cases: glycan array binding signal (z-score within array); higher = stronger binding
# Details in all cases: glycan notation: IUPAC condensed, linker removed
# Fuc(a1-2)Gal = target: Fuc(a1-2)Gal
# Method in brief: (§1)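 Glycan array data were curated from 3228 arrays in the Consortium for Functional Glycomics database and kept only where the protein sequence was available. Glycan names were converted to IUPAC-condensed notation, and columns mapping to the same glycan were averaged. The binding signal is a within-array Z-score, averaged across arrays of the same protein sequence at different concentrations or buffers and across linkers. Negative Z-scores can be read as non-binding.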
# [1] = target: Fuc(a1-2)Gal(b1-3)GlcNAc(b1-2)Man(a1-3)[Fuc(a1-2)Gal(b1-3)GlcNAc(b1-2)Man(a1-6)]Man(b1-4)GlcNAc(b1-4)GlcNAc
# Method in brief: as §1
# [2] = target: Fuc(a1-2)Gal(b1-3)GlcNAc(b1-3)[Gal(b1-4)GlcNAc(b1-6)]Gal(b1-4)Glc
# Method in brief: as §1
# [3] = target: Fuc(a1-2)Gal(b1-3)[Fuc(a1-4)]GlcNAc(b1-3)[Gal(b1-4)GlcNAc(b1-6)]Gal(b1-4)Glc
# Method in brief: as §1
# [4] = target: Fuc(a1-2)Gal6S(b1-3)GlcNAc6S
# Method in brief: as §1
# [5] = target: Fuc(a1-2)[Gal(a1-3)]Gal(b1-4)GlcNAc
# Method in brief: as §1
# [6] = target: Fuc(a1-2)[GalNAc(a1-3)]Gal(b1-3)GlcNAc(b1-2)Man(a1-3)[Fuc(a1-2)[GalNAc(a1-3)]Gal(b1-3)GlcNAc(b1-2)Man(a1-6)]Man(b1-4)GlcNAc(b1-4)GlcNAc
# Method in brief: as §1
# [7] = target: Fuc(a1-2)[GalNAc(a1-3)]Gal(b1-3)GlcNAc(b1-3)GalNAc
# Method in brief: as §1
# [8] = target: Fuc(a1-2)[GalNAc(a1-3)]Gal(b1-4)[Fuc(a1-3)]GlcNAc(b1-3)GalNAc
# Method in brief: as §1
# [9] = target: Fuc(a1-3)[Gal(b1-4)]GlcNAc(b1-6)GalNAc
# Method in brief: as §1
# [10] = target: Gal(a1-3)Gal(b1-3)[Fuc(a1-4)]GlcNAc(b1-2)Man(a1-3)[Gal(a1-3)Gal(b1-3)[Fuc(a1-4)]GlcNAc(b1-2)Man(a1-6)]Man(b1-4)GlcNAc(b1-4)GlcNAc
# Method in brief: as §1
# Gal(a1-3)Gal(b1-4)GlcNAc = target: Gal(a1-3)Gal(b1-4)GlcNAc
# Method in brief: as §1
# [11] = target: Gal(a1-3)Gal(b1-4)[Fuc(a1-3)]GlcNAc
# Method in brief: as §1
# Gal(a1-3)GalNAc = target: Gal(a1-3)GalNAc
# Method in brief: as §1
# [12] = target: Gal(a1-4)Gal(b1-3)GlcNAc(b1-2)Man(a1-3)[Gal(a1-4)Gal(b1-3)GlcNAc(b1-2)Man(a1-6)]Man(b1-4)GlcNAc(b1-4)GlcNAc
# Method in brief: as §1
# [13] = target: Gal(b1-3)GalNAc(b1-4)Gal(b1-4)Glc
# Method in brief: as §1
# [14] = target: Gal(b1-3)GlcNAc(b1-2)Man(a1-3)[Gal(b1-3)GlcNAc(b1-2)Man(a1-6)]Man(b1-4)GlcNAc(b1-4)GlcNAc
# Method in brief: as §1
# [15] = target: Gal(b1-3)GlcNAc(b1-3)Gal(b1-4)Glc
# Method in brief: as §1
# [16] = target: Gal(b1-3)GlcNAc(b1-3)Gal(b1-4)[Fuc(a1-3)]GlcNAc(b1-6)[Gal(b1-3)GlcNAc(b1-3)]Gal(b1-4)Glc
# Method in brief: as §1
# [17] = target: Gal(b1-3)[Neu5Ac(a2-6)]GalNAc
# Method in brief: as §1
# [18] = target: Gal(b1-3)[Neu5Ac(a2-6)]GlcNAc(b1-4)Gal(b1-4)Glc
# Method in brief: as §1
# [19] = target: Gal(b1-4)GlcNAc(b1-2)Man(a1-3)[Gal(b1-4)GlcNAc(b1-2)Man(a1-6)][GlcNAc(b1-4)]Man(b1-4)GlcNAc(b1-4)[Fuc(a1-6)]GlcNAc
# Method in brief: as §1
# [20] = target: Gal(b1-4)GlcNAc(b1-3)Gal(b1-4)GlcNAc(b1-3)Gal(b1-4)GlcNAc(b1-2)Man(a1-3)[Gal(b1-4)GlcNAc(b1-3)Gal(b1-4)GlcNAc(b1-3)Gal(b1-4)GlcNAc(b1-2)Man(a1-6)]Man(b1-4)GlcNAc(b1-4)GlcNAc
# Method in brief: as §1
# [21] = target: Gal(b1-4)GlcNAc(b1-3)Gal(b1-4)GlcNAc(b1-3)Gal(b1-4)GlcNAc(b1-3)Gal(b1-4)GlcNAc(b1-2)Man(a1-3)[Gal(b1-4)GlcNAc(b1-3)Gal(b1-4)GlcNAc(b1-3)Gal(b1-4)GlcNAc(b1-3)Gal(b1-4)GlcNAc(b1-2)Man(a1-6)]Man(b1-4)GlcNAc(b1-4)GlcNAc
# Method in brief: as §1
# [22] = target: Gal(b1-4)GlcNAc(b1-3)Gal(b1-4)GlcNAc(b1-3)Gal(b1-4)GlcNAc(b1-3)Gal(b1-4)GlcNAc(b1-2)[Gal(b1-4)GlcNAc(b1-3)Gal(b1-4)GlcNAc(b1-3)Gal(b1-4)GlcNAc(b1-3)Gal(b1-4)GlcNAc(b1-6)]Man(a1-6)[Gal(b1-4)GlcNAc(b1-3)Gal(b1-4)GlcNAc(b1-3)Gal(b1-4)GlcNAc(b1-3)Gal(b1-4)GlcNAc(b1-2)Man(a1-3)]Man(b1-4)GlcNAc(b1-4)[Fuc(a1-6)]GlcNAc
# Method in brief: as §1
# [23] = target: Gal(b1-4)GlcNAc(b1-3)Gal(b1-4)GlcNAc(b1-3)Gal(b1-4)GlcNAc(b1-3)Gal(b1-4)GlcNAc(b1-3)Gal(b1-4)GlcNAc(b1-2)[Gal(b1-4)GlcNAc(b1-3)Gal(b1-4)GlcNAc(b1-3)Gal(b1-4)GlcNAc(b1-3)Gal(b1-4)GlcNAc(b1-3)Gal(b1-4)GlcNAc(b1-6)]Man(a1-6)[Gal(b1-4)GlcNAc(b1-3)Gal(b1-4)GlcNAc(b1-3)Gal(b1-4)GlcNAc(b1-3)Gal(b1-4)GlcNAc(b1-3)Gal(b1-4)GlcNAc(b1-2)Man(a1-3)]Man(b1-4)GlcNAc(b1-4)[Fuc(a1-6)]GlcNAc
# Method in brief: as §1
# [24] = target: Gal(b1-4)GlcNAc(b1-3)[Fuc(a1-3)GlcNAc(b1-6)]Gal(b1-4)Glc
# Method in brief: as §1
# [25] = target: Gal(b1-4)GlcNAc(b1-3)[GlcNAc(b1-6)]Gal(b1-4)GlcNAc
# Method in brief: as §1
# [26] = target: Gal(b1-4)GlcNAc(b1-6)Gal(b1-4)GlcNAc
# Method in brief: as §1
# Gal(b1-4)GlcNAc6P = target: Gal(b1-4)GlcNAc6P
# Method in brief: as §1
binder,measurement,setting,value
Sp8391B-bot-388-20-388 (Bacteroides ovatus) (protein) GCQNNDENEQHYDNKLFISASNFTKEILFKAGDTNVETGLSVAIAKPEEHDIKVTMSPAPELLSTYKLAYYDETAVLLSEEHYSMPETSTTIKSGSIVSPELPIEFINTGELDIKTTYVLPVTIKSVEGIGVLQSAKTYYYVFRGASLINVVCNISRNRAYPDFKNDSKFNNLTENTMEILFKANSFPNTLNTLMGIESNYLLRIGDATIPNNQLQVATSVNNCTSADLQLESGKWYHVAVAFNKGNVKVYINGVEKLSGSTGKSSVSLGAKHTNEEDGSRCFWVGYSYKDDRYFDGVVSEVRIWNRALTAEEIQATNHFYTIEPESEGLIAYWKFDEGSGTVAKDYSVSGYDLTIEKEPKWESVSLPQ,glycan array binding signal (z-score),Fuc(a1-2)Gal,-0.522
same,glycan array binding signal (z-score),[1],2.69
same,glycan array binding signal (z-score),[2],-0.322
same,glycan array binding signal (z-score),[3],1.29
same,glycan array binding signal (z-score),[4],-0.154
same,glycan array binding signal (z-score),[5],-0.199
same,glycan array binding signal (z-score),[6],0.439
same,glycan array binding signal (z-score),[7],-0.474
same,glycan array binding signal (z-score),[8],-0.673
same,glycan array binding signal (z-score),[9],4.03
same,glycan array binding signal (z-score),[10],8.13
same,glycan array binding signal (z-score),Gal(a1-3)Gal(b1-4)GlcNAc,-0.489
same,glycan array binding signal (z-score),[11],-0.616
same,glycan array binding signal (z-score),Gal(a1-3)GalNAc,-0.069
same,glycan array binding signal (z-score),[12],2.6
same,glycan array binding signal (z-score),[13],0.437
same,glycan array binding signal (z-score),[14],3.77
same,glycan array binding signal (z-score),[15],0.105
same,glycan array binding signal (z-score),[16],12.8
same,glycan array binding signal (z-score),[17],-0.208
same,glycan array binding signal (z-score),[18],-0.044
same,glycan array binding signal (z-score),[19],-0.897
same,glycan array binding signal (z-score),[20],2.45
same,glycan array binding signal (z-score),[21],2.49
same,glycan array binding signal (z-score),[22],-0.629
same,glycan array binding signal (z-score),[23],-0.112
same,glycan array binding signal (z-score),[24],0.415
same,glycan array binding signal (z-score),[25],0.193
same,glycan array binding signal (z-score),[26],0.486
same,glycan array binding signal (z-score),Gal(b1-4)GlcNAc6P,0.015

# Reference: the supplement of paper PMC8728848
